Assay [1] in a line: qHTS drug screen for cell cycle checkpoint inhibitors in PARPi-resistant BRCA-mutant ovarian cancer cell lines. (AID 1963452; calls by dose curve; also: potency is read from the fitted curve at half-maximal effect). The settings on record: PEO1/OlaR viability, CellTiter-Glo luminescence, 96 h; for Z-AUC: stronger effect = lower value. In a few lines:
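PEO1, PEO4 and PEO1/OlaR ovarian cancer cells, 600 per well, exposed 96 h at 37C to a dilution series. Viability read by CellTiter-Glo luminescence, normalized to DMSO and empty wells; activity summarized as Z-AUC.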
On the technique in general: qHTS replaces the single test concentration by a dilution series.

Assay [2] in a line: qHTS profiling for inhibitors of Plasmodium falciparum proliferation (AID 504749). Also: nearly all actives have a fitted effect of over 60% in size. Also: potency is read from the fitted curve at half-maximal effect.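 As to activity, negative = inhibition: 0% = DMSO vehicle and full inhibition = artemisinin control.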 The settings on record: P. falciparum in erythrocytes, SYBR Green DNA, 72 h. In a few lines:
(§1)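 Three-day growth assay of blood-stage parasites in erythrocytes (0.3% parasitemia, 2.5% hematocrit) at 37 C, 5% CO2, quantified by SYBR Green DNA staining after overnight detergent lysis.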

In assay [3] the test system is 3D7. The assay is described as above. The settings on record: P. falciparum in erythrocytes, SYBR Green DNA, 72 h; series mostly up to 28.7 µM. In a few lines:
as §1

Assay [4] has as its system AA1029. Described as above. The settings on record: P. falciparum in erythrocytes, SYBR Green DNA, 72 h; series mostly up to 28.7 µM. In a few lines: as §1
Assay [5] deals with AS120. Described as above. The settings on record: P. falciparum in erythrocytes, SYBR Green DNA, 72 h; series mostly up to 28.7 µM. In a few lines: as §1
Assay [6] has as its system ATS189. The description is as above. The settings on record: P. falciparum in erythrocytes, SYBR Green DNA, 72 h; series mostly up to 28.7 µM. In a few lines: as §1
For assay [7], the system named is ATS95. The assay is described as above. The settings on record: P. falciparum in erythrocytes, SYBR Green DNA, 72 h; series mostly up to 28.7 µM. In a few lines:
as §1

Assay [8] concerns C2A. Described as above. The settings on record: P. falciparum in erythrocytes, SYBR Green DNA, 72 h; series mostly up to 28.7 µM. In a few lines: as §1
The test system of assay [9] is CP185. The description is as above. The settings on record: P. falciparum in erythrocytes, SYBR Green DNA, 72 h; series mostly up to 28.7 µM. In a few lines: as §1
In assay [10] the test system is 7G8. Described as above. The settings on record: P. falciparum in erythrocytes, SYBR Green DNA, 72 h; series mostly up to 28.7 µM. In a few lines:
as §1

Assay [11] is described as follows: qHTS for identification of novel therapeutic agents for treatment of microphthalmiaassociated transcription factor (MiT) renal cell carcinoma (RCC) (AID 1963991). The settings on record: CellTiter-Glo, 48 h, stronger effect = lower value. In a few lines:
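Three TFE3-fusion RCC cell lines (UOK109, UOK124, UOK145), 500 cells/well, were exposed to the 1912-compound MIPE 4.0 library for 48 hours at 37 C. Viability was read by CellTiter-Glo luminescence, normalised to DMSO (100%) and empty wells (0%), with 11-concentration curve fits.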

[12] abbreviates: measured here: PEO1 parental Z-AUC.
[13] abbreviates: at 28.7 µM (top of the series), parasite line A.
[14] abbreviates: at 12.8 µM (top of the series), parasite line A.
[15] abbreviates: at 12.8 µM (top of the series), parasite line B.
Setting [16] is: TFE3-RCC UOK109 viability, measured here: UOK109 Z-AUC.
The mark [17] stands for this setting: TFE3-RCC viability, measured here: UOK124 Z-AUC.
The mark [18] stands for this setting: TFE3-RCC viability, measured here: UOK145 Z-AUC.
[19] abbreviates: at 28.7 µM (top of the series), parasite line B.

Results filed as inconclusive are left out. Calls of active or inactive are those of the source. Unless noted, calls follow the shape of the dose curve; as a rule, active = well fitted inhibition curve with a large enough effect; inconclusive = small, poorly fitted or top-dose-only effect; inactive = flat fitted curve, though single readings scatter.

From PubChem BioAssay (NCATS) come the findings set out here.

Turning to `CCc1c2c(nc3ccc(OC(=O)N4CCC(N5CCCCC5)CC4)cc13)-c1cc3c(c(=O)n1C2)COC(=O)[C@]3(O)CC`, in assay [1], the Potency was 30.9 nM (active). Further, the figures for the Z-AUC in assay [1] (setting [12]) and in assay [1] (measured here: PEO4 Z-AUC) were -2.61 and -1.83, respectively. Besides, the activity, negative = inhibition in assay [2] (setting [13]) is -1.15% (inactive). The Potency entry in [3], in [4], in [5], in [6], in [7] and in [8] was “inactive” throughout. Further, the Potency entry in assay [9] was “inactive”.
In the case of `COc1cc(NS(=O)(=O)c2ccc(N)cc2)nc(OC)n1`, the activity, negative = inhibition in assay [2] (setting [14]) is 5.18% (inactive); in assay [2] (setting [15]), -3.51% (inactive). Further, the Potency entry in assay [3], in [10], in assay [4], in assay [5], in [6] and in [7] was “inactive” in each case. Besides, the Potency result in assay [8] and in assay [9] was “inactive” throughout.
Consider `Nc1ccc(S(=O)(=O)Nc2ccccn2)cc1`, for which the z-score in assay [11] (setting [16]) is 1.57; in assay [11] (setting [17]), 0.543; in [11] (setting [18]) it was 0.723. In addition, the activity, negative = inhibition is -13.7% (inactive) in assay [2] (setting [14]) and -1.88% (inactive) in assay [2] (setting [15]). The Potency result in [3], in assay [10], in assay [4], in assay [5], in assay [6] and in [8] was “inactive” in each case. The Potency result in assay [9] is “inactive”.
Turning to `CN1CCN(c2c(F)cc3c(=O)c(C(=O)O)cn4c3c2OCN4C)CC1`, the activity, negative = inhibition in assay [2] (setting [13]) is 4.43% (inactive); in assay [2] (setting [19]), 17.6% (inactive). Moreover, the Potency result in [3], in assay [10], in assay [4], in assay [5], in [6] and in assay [7] was “inactive” each time. The Potency entry in [8] and in assay [9] was “inactive” throughout.
In the case of `CNC(=O)c1cc(Oc2ccc(NC(=O)Nc3ccc(Cl)c(C(F)(F)F)c3)cc2)ccn1`, the Z-AUC was 0.739 (inactive) in assay [1], 0.309 in assay [1] (setting [12]) and 0.253 in assay [1] (measured here: PEO4 Z-AUC). Also, the results for the Potency in assay [10] and in assay [5] were 1 µM (active) and 10 µM (active), respectively.
In the case of `COc1nc(N)nc2c1ncn2[C@@H]1O[C@H](CO)[C@@H](O)[C@@H]1O`, the z-score in assay [11] (setting [16]) amounted to 0.831; in assay [11] (setting [17]), 1.01; in [11] (setting [18]) it was 0.757. Besides, the activity, negative = inhibition in assay [2] (setting [13]) was -5.23% (inactive); in assay [2] (setting [19]), -4.98% (inactive). Besides, the Potency result in assay [3], in [4], in [5], in [6], in [7] and in [8] was “inactive” each time. For the same compound, in assay [9], the Potency result is “inactive”.
With `Cc1ncc([N+](=O)[O-])n1CCO`, the figures for the activity, negative = inhibition in assay [2] (setting [13]) and in assay [2] (setting [19]) were -7.64% (inactive) and 6.06% (inactive), respectively. In addition, the Potency entry in assay [3], in assay [10], in [4], in assay [5], in assay [6] and in [7] was “inactive” each time. The Potency result in assay [8] and in [9] was “inactive” in each case.
For the compound `CC1=C(C(=O)O)N2C(=O)[C@@H](NC(=O)C(N)c3ccccc3)[C@H]2SC1` (stereo partly drawn), the z-score came to 1.68 in assay [11] (setting [16]), 0.228 in [11] (setting [17]) and 0.731 in assay [11] (setting [18]).
`COc1cccc(N(C)C(=S)Oc2ccc3c(c2)CCCC3)n1`: the z-score in assay [11] (setting [16]) is 0.559; in [11] (setting [17]), 0.578; in assay [11] (setting [18]) it was 1.67. The values for the activity, negative = inhibition in assay [2] (setting [13]) and in assay [2] (setting [19]) were -29.5% (inactive) and -22.3% (inactive), respectively. Besides, the Potency entry in assay [4], in assay [6], in [7], in assay [8] and in assay [9] was “inactive” throughout.
